Among the data in PubChem BioAssay AID623870 (Broad Institute, 2012) are inhibition values, retold here.

Structures are written as SMILES. Among all 390,000 compounds or so, about 2,600 (0.67%) were called active. The full list was thinned out, with actives kept by preference. A number with no mark means an inactive call.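 The calls were made as follows: active = mean inhibition of replicates at least 50% and at least half of replicates each reaching 50%; inconclusive = half or more replicates reach 50% but mean below 50%; inactive = the rest.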

The target in this test is Transforming acidic coiled-coil-containing protein 3 (Homo sapiens) (UniProt Q9Y6A5). Nature of the test: inhibitors of ARNT PAS-B binding to TACC3 – biochemical, AlphaScreen, single concentration, primary screen (AID 623870).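 Also: 0% = complete ARNT plus TACC3 wells and 100% = ARNT alone without TACC3.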 The following applies: AlphaScreen His-ARNT PAS-B/GST-TACC3 binding, luminescence; at 9.99 µM; hits give high values; TACC3 fragment carries E629A point mutation.
On to `Cc1cc(C)nc(N2C(=O)CC(Cc3ccccc3)C2=O)n1` (stereo not given), for which the inhibition (commonly the change of the read-out against control, counted positive when it falls) is -0.771%. Next, `Cn1c(=NC(=O)c2ccc3c(c2)OCCO3)sc2cc(S(C)(=O)=O)ccc21`: -1.86%. Under `COC1=C(N2CCOCC2)C(=O)c2ccccc2C1=O` stands 60.4% (active); under `COc1cccc(C(CC(=O)NCCN2CCOCC2)NS(=O)(=O)c2ccc(C)cc2)c1OC` (stereo not given), -9.59%; under `CNC[C@@H]1OCCCC[C@H](C)Oc2ccc(NC(=O)Nc3ccc(OC)cc3)cc2C(=O)N([C@H](C)CO)C[C@@H]1C`, -2.24%. Take `CCc1nnc(NC(=O)CCN(c2ccc(C)cc2)S(=O)(=O)c2ccccc2)s1`: the inhibition was 2%.

For `Cc1cccc(-n2cnc(C(=O)NNC(=S)Nc3ccccc3)c2)n1`, the inhibition is 70.3% (active).

Take `CCNC(=O)C[C@@H]1CC[C@H](NC(=O)NC2CCCCC2)[C@H](CO)O1`: the inhibition is 14.7%.

Consider `C[C@@H]1CCCCO[C@H](CN(C)C(=O)CCC(F)(F)F)[C@H](C)CN([C@H](C)CO)C(=O)c2cc(NC(=O)NC3CCCCC3)ccc2O1`, for which the inhibition was -7.47%. Next, `C[C@@H]1CN([C@@H](C)CO)C(=O)CCCn2cc(nn2)CO[C@H]1CN(C)C(=O)Nc1ccc(N2CCCCC2)cc1`: 4.48%.

Regarding `COc1cc(C(=S)NCc2ccccc2)cc(Br)c1O`, the inhibition is 49.6% (active). With `CCN(/N=C/c1ccccc1)c1cc(=O)n(C)c(=O)[nH]1`, the inhibition is 6.16% (active). Under `Cc1ccccc1OCCC(=O)Nc1c(C)n(C)n(-c2ccccc2)c1=O` stands 5.66%; under `C[C@H](CO)N1C[C@H](C)[C@H](CN(C)C(=O)C2CCOCC2)Oc2ncc(-c3ccccc3)cc2C1=O`, -4.96%. Next, `C[C@H]1CN([C@@H](C)CO)C(=O)c2c(c3ccccc3n2C)-c2ccccc2CO[C@H]1CN(C)S(=O)(=O)c1ccc(C#N)cc1`: 11.3%. Take `CCCNC(=O)C[C@@H]1CC[C@H]2[C@H](COc3ccc(NC(=O)CCC)cc3C(=O)N2C)O1`: the inhibition was -12.3%.

As for `COC(=O)C[C@@H]1CC[C@@H]2[C@H](COc3ccc(NC(=O)c4ccccc4OC)cc3C(=O)N2C)O1`, the inhibition is -6.13%. Under `CN1C[C@H]2[C@@H](c3ccccc31)[C@@H](CO)N2Cc1ccccc1` stands 2.13%. Under `CC[C@]1(O)CC2CN(CCc3c([nH]c4ccccc34)[C@@](C(=O)OC)(c3cc4c(cc3OC)N(C=O)[C@H]3[C@@](O)(C(=O)OC)[C@H](OC(C)=O)[C@]5(CC)C=CCN6CC[C@]43[C@@H]65)C2)C1` (stereo not given in full) stands 52.9% (active); under `NC(=O)C1CCN(C(=O)COc2cccc3cccnc23)CC1`, -5.01%; under `COc1ccc(-c2ccc3c(c2)O[C@H](CN(C)Cc2ccccc2C(=O)O)[C@H](C)CN([C@@H](C)CO)S3(=O)=O)cc1`, 5.2%.

For `C[C@H]1CN([C@@H](C)CO)C(=O)c2cc(N(C)C)ccc2O[C@@H]1CN(C)C(=O)Nc1ccc2c(c1)OCO2`, the inhibition is 12.1%. As to `C[C@H](CO)N1C[C@H](C)[C@H](CN(C)S(C)(=O)=O)Oc2c(NC(=O)Nc3cccc4ccccc34)cccc2C1=O`, the inhibition is 8.09%. Regarding `C[C@@H]1CCCCO[C@H](CN(C)C(=O)Nc2cccc3ccccc23)[C@H](C)CN([C@@H](C)CO)C(=O)c2cc(NC(=O)CCCN(C)C)ccc2O1`, the inhibition is 14.2%. Regarding `Cc1cc(C)nc(N/N=C/c2c(CO)cnc(C)c2O)n1`, the inhibition was 63% (active). Consider `C[C@@H]1CN([C@H](C)CO)S(=O)(=O)c2ccc(-c3cncnc3)cc2O[C@H]1CN(C)C(=O)Cc1ccccc1`, for which the inhibition was -17%.

With `CCN(C[C@@H]1[C@H](c2ccccc2)[C@@H](CO)N1CC1CC1)C(=O)c1ccccn1`, the inhibition is 1.43%. As for `CCCC(=O)Nc1ccc2c(c1)OC[C@H](C)N(CCC)C[C@@H](C)[C@@H](OC)CN(C)C2=O`, the inhibition is 1.16%. Under `O=C(C[C@@H]1CC[C@@H]2[C@H](COC[C@@H](O)CN2Cc2ccccc2)O1)NCCc1ccccc1` stands 0.273%. Next, `Oc1c(C(c2ccccn2)N2CCOCC2)ccc2cccnc12` (stereo not given): 70.2% (active); `CO[C@@H]1CN(C)C(=O)c2cc(NS(=O)(=O)Cc3ccccc3)ccc2OC[C@H](C)NC[C@H]1C`: 1.43%. Next, `CO[C@H]1O[C@H](CO)[C@@H](OC(=O)Nc2ccccc2-c2ccccc2)[C@H](OC(=O)Nc2ccccc2)[C@H]1OC(=O)Nc1ccccc1`: 0.749%; `COc1cccc(C(=O)Nc2ccc3c(c2)C(=O)N(C)[C@@H]2CC[C@H](CC(=O)NCC4CC4)O[C@@H]2CO3)c1`: -14.2%. Take `COc1ccccc1Nc1nc(N)nc(CN(C)C2CCCCC2)n1`: the inhibition is 54% (active).

With `Cn1c(=O)c2c(nc(N/N=C/c3cccs3)n2Cc2ccc(Br)cc2)n(C)c1=O`, the inhibition is 12.7%. Next, `CCOC(=O)c1cn[nH]c1NC(=S)Nc1ccccc1`: -4.6%. Under `C[C@H](CO)N1C[C@H](C)[C@@H](CN(C)C)Oc2ccc(NS(=O)(=O)c3cccs3)cc2C1=O` stands -4.47%; under `O=S(=O)(N[C@@H]1CC[C@@H](CCn2cc(-c3ccccn3)nn2)O[C@@H]1CO)c1cccc(Cl)c1`, 69.9% (active).

For `CCCc1cc(=O)oc2c(C)c(O)c(CN3CCCCC3)cc12`, the inhibition is 0.049%. For `Cc1noc(C)c1NC(=O)Nc1cccc2c1O[C@H](CN(C)C(=O)Nc1c(C)noc1C)[C@@H](C)CN([C@@H](C)CO)C2=O`, the inhibition was 2.88%. Under `CN1C(=O)c2cc(NS(=O)(=O)c3ccc(Cl)cc3)ccc2OC[C@H]2O[C@@H](CC(=O)O)CC[C@H]21` stands 4.03%; under `Cc1cccc(-n2cnc(C(=O)Nc3cccnc3)c2)n1`, -3.7%. Regarding `Cc1c(NC(=O)CN2C(=O)C(=O)N(Cc3ccccc3)C2=O)c(=O)n(-c2ccccc2)n1C`, the inhibition is 0.167%. Under `CC(C)c1ccc(Cc2nnc(NCCCO)[nH]c2=O)cc1` stands -6.28%; under `CC[C@]1(O)C[C@@H]2CN(CCc3c([nH]c4ccccc34)[C@@](C(=O)OC)(c3cc4c(cc3OC)N(C)[C@H]3[C@@](O)(C(=O)OC)[C@H](OC(C)=O)[C@]5(CC)C=CCN6CC[C@]43[C@@H]65)C2)C1`, 16%; under `COCC(=O)N1C[C@H]2[C@@H](c3ccccc31)[C@@H](CO)N2Cc1ccccc1`, 4.41%.

Take `C#CCOCCOCCOCCNc1nc(N2CCN(C(=O)C([C@@H](C)O)n3cc([C@@H](N)CCCCN)nn3)CC2)nc(N2CCN(C(=O)[C@H](CCCCN)n3cc(CN)nn3)CC2)n1` (stereo not given in full): the inhibition is 21.2% (active). Regarding `COc1ccccc1-c1ccc([C@@H]2[C@@H](CO)N3CCCCN(C(=O)c4ccncc4)C[C@@H]23)cc1`, the inhibition was -0.716%. Take `C[C@@H]1CN([C@H](C)CO)C(=O)c2cc(NS(=O)(=O)c3ccccc3)ccc2O[C@H]1CN(C)S(=O)(=O)c1cccs1`: the inhibition was 0.265%.

As to `C[C@@H](O)C#Cc1cnc2c(c1)C(=O)N([C@@H](C)CO)C[C@H](C)[C@H](CN(C)Cc1cncnc1)O2`, the inhibition is -0.882%.
